# Hits are enriched below; roughly 9% of the tested compounds scored in any of these assays.
# Lamin A splicing = qHTS Assay for Modulators of Lamin A Splicing; HeLa LMNA splicing GFP/RFP minigene ratio, 48 h; Potency, µM (top dose mostly 46.1 µM), for inactives: at the highest dose ratio change, negative = inhibition, usual class: inhibitors; actives 0.01% (n = 200,000); AID 1487, 2009; active = well fitted inhibition curve with a large enough effect in the signal ratio, with a control signal flat, not every such curve was filed as active; inconclusive = small, poorly fitted or top-dose-only effect, or effect the other way, or a change in a side signal; the % refers to the signal ratio; note: % is set by controls: 0 for no effect and ±100 for the full control effect
#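 Read-out is the ratio of GFP to DsRed2 object intensity, acquired by 488 nm laser-scanning cytometry on HeLa lamin A-EGFP minigene reporter cells. Compound incubation 48 hrs at 37 °C in Opti-MEM with 2% FBS; DMSO 0.5% final.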
# ALDH1A1 block = qHTS Assay for Inhibitors of Aldehyde Dehydrogenase 1 (ALDH1A1). Aldehyde dehydrogenase 1A1 (Homo sapiens), P00352. Purified ALDH1A1, NADH fluorescence, propionaldehyde substrate. Potency, µM (top dose mostly 75.3 µM), for inactives: at the highest dose activity, negative = inhibition, actives largely listed as inhibitors. actives 7.3% (n = 220,000); active = well fitted inhibition curve with a large enough effect, not every such curve was filed as active; inconclusive = small, poorly fitted or top-dose-only effect, or another doubt; inactive = no such curve, though single readings can be large or run the other way;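 note: plate controls were no enzyme wells and a reference inhibitor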
# Target sequence (P00352 whole entry, looked up): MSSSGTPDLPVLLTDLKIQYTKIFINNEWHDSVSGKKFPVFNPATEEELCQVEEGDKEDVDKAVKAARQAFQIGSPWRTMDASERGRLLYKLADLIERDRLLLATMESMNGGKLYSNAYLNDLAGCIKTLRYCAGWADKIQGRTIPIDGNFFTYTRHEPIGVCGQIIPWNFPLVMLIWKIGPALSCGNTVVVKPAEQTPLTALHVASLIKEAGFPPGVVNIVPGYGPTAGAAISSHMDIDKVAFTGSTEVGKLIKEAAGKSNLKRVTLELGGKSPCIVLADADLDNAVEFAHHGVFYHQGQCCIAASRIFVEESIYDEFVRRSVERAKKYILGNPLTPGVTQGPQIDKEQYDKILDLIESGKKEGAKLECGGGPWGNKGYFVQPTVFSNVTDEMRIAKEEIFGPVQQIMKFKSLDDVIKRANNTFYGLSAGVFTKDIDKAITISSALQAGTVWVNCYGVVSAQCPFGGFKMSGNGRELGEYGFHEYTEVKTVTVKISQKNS
# HTT aggregate = qHTS Multiplex Assay to Identify Dual Action Probes in a Cell Model of Huntington: Aggregate Formation (GFP) | PC12 HttQ103-GFP aggregates, Acumen cytometry, 40 h | actives 1.1% (n = 220,000) | Potency, µM (doses to about 46.1 µM), inactives show at the top dose activity change, negative = inhibition, usual class: inhibitors; note: % is set by controls: 0 for no effect and ±100 for the full control effect; nearly all actives have a fitted effect of over 60% in size
#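 Using laser scanning cytometry, GFP-positive aggregates were counted after lysis of PC12 cells induced with 100 nM tebufenozide to express HTT exon 1 Q103–GFP. Compounds were tested in titration.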
# HPGD inh = qHTS Assay for Inhibitors of HPGD (15-Hydroxyprostaglandin Dehydrogenase); AID 894, 2007; actives 4.3% (n = 150,000); purified HPGD, NADH fluorescence kinetic, PGE2 substrate; Potency, µM, for inactives: at the highest dose activity change, negative = inhibition, usual class: inhibitors; 15-hydroxyprostaglandin dehydrogenase [NAD(+)] (Homo sapiens), P15428; active = well fitted inhibition curve with a large enough effect, not every such curve was filed as active; inconclusive = small, poorly fitted or top-dose-only effect, or another doubt; inactive = no such curve, though single readings can be large or run the other way; note: % is set by controls: 0 for no effect and ±100 for the full control effect
# Target sequence (P15428 whole entry, looked up): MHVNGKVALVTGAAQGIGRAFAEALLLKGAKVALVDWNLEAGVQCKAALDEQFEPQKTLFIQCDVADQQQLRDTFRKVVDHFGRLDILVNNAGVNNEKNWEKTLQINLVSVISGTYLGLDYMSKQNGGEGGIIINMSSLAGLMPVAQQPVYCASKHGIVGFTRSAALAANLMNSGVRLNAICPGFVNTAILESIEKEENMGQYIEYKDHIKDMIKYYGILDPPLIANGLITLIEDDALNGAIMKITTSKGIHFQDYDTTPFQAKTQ
#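 20 nM HPGD preincubated 15 min at room temperature with compound in 50 mM Tris-HCl pH 8, 0.01% Tween 20. Started with 1 mM NAD+ and 30 uM prostaglandin E2; NADH fluorescence (360/450 nm) read 5 times over 30-s intervals, last minus first.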
# KinaseGlo FLuc = Counterscreen for Luciferase (Kinase-Glo TM) Inhibition; Luciferin 4-monooxygenase (Photuris pensylvanica), Q27757; Kinase-Glo luciferase, ATP luminescence, 8 min; Potency, µM (doses to about 38.3 µM), inactives show at the top dose activity change, negative = inhibition, actives largely listed as inhibitors; actives 0.28% (n = 200,000); AID 1379, 2008; note: % is set by controls: 0 for no effect and ±100 for the full control effect; nearly all actives have a fitted effect of over 60% in size
#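 Substrate mix (final 50 mM imidazole pH 7.2, 50 mM KCl, 7 mM MgCl2, 10 uM ATP, 0.01% Tween 20, 0.05% BSA) plus pin-tool compound, then Kinase-Glo detection mix; 8 min ambient, luminescence read.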
# HTT cytoprotect = qHTS Multiplex Assay to Identify Dual Action Probes in a Cell Model of Huntington: Cytoprotection (ATP) | PC12 HTT-Q103 induced, cytoprotection, ATP luminescence, 40 h | Potency, µM (top dose mostly 56.4 µM), for the others: cytoprotection (ATP increase), most hits filed as activators | actives 0.14% (n = 230,000); note: % of control where 0% means no effect; nearly all actives have a fitted effect of over 45% in size
#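 Quantitative HTS on tebufenozide-induced (100 nM) PC12 cells expressing HTTQ103 exon 1–GFP; compounds tested as a concentration series; survival measured via cellular ATP.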
# * hit, by the source's call; ? = inconclusive; nt = no result given; [ ] = another dose, or the depositor's remark. Unless noted, calls come from the whole dose curve; as a rule, active = well fitted curve in the direction sought with a large enough effect; inconclusive = small, poorly fitted or top-dose-only effect, or another doubt; inactive = no such curve, though single readings can be large; an effect the other way counts as inactive or inconclusive. Potency is the fitted concentration of half-maximal effect.
SMILES,Lamin A splicing,ALDH1A1 block,HTT aggregate,HPGD inh,KinaseGlo FLuc,HTT cytoprotect
O=C(Cc1cccs1)Nc1cccc(-c2nc3cc4ccccc4cc3[nH]2)c1,?,?,25µM*,?,?,nt
Nc1ccc(N2CCCCC2)cc1N1CCCCC1,?,4µM*,?,-1%,-6%,-23%[10 µM]
COc1cccc(OC)c1C(=O)Nc1cccc(-c2cn3ccsc3n2)c1,-10%[46 µM],nt,nt,nt,nt,nt
CCC(=O)NC(=S)Nc1ccccc1C(=O)OC,-10%,-5%,4%,-3%,-3%,11%[10 µM]
O=C(NCCC1=CCCCC1)c1cc2c(s1)CS(=O)(=O)C2,-14%,-17%,12%,-15%,-2%,3%[10 µM]
CC1=C(C(=O)N(C)C)C(c2ccc(C)s2)NC(=S)N1 (configuration not stated),18%[46 µM],25µM*,14%,nt,-4%,-40%
Cc1ccc(S(=O)(=O)NCC2CCC(C(=O)NCc3ccco3)CC2)cc1 (configuration not stated),15%,2.8µM*,0%,-16%,0%,12%[10 µM]
CC(C)NC(=O)CSc1nnc(CNC(=O)OC(C)(C)C)n1C,nt,nt,9%[9.22 µM],nt,nt,15%[10 µM]
N#CC1=C(N)N=C(SCc2ccccc2)C(C(N)=O)C12CCCCC2 (configuration not stated),-17%,?,0%,-18%,2%,13%[10 µM]
CCc1cccc(C)c1NC(=S)NCC1CCN(c2ccc(OC)cc2)C1 (configuration not stated),nt,10µM*,-11%,nt,14%,5%[10 µM]
CCN(CC)c1ccc(C=C2C(=O)OC3(CCCCC3)OC2=O)cc1,?,0.18µM*,25%,nt,-1%,-32%
CCn1c2ccccc2c2nnc(SCC(=O)N3CC(C)OC(C)C3)nc21 (configuration not stated),-13%,20µM*,34%[9.22 µM],14µM*,-3%,-28%[10 µM]
Cc1cc(C)cc(-n2cccc2/C=C2/C(=N)N3C(=NC2=O)SN=C3S(C)(=O)=O)c1,-13%[46 µM],5µM*,8%,nt,3%,-28%
Cc1c(CCOC(=O)C23CC4CC(CC(C4)C2)C3)sc[n+]1CC#N,nt,13µM*,10%,nt,nt,0%
COCC(C)n1c(C)cc(C(=O)CSc2ccc(NC(C)=O)cc2)c1C (configuration not stated),2%,-5%,17%,?,-5%,-18%
O=C(CCCn1c(=S)[nH]c2ccccc2c1=O)NC1CCCCC1,-2%,-14%,-2%,20µM*,16%,3%
Cc1ccc2c(c1)S/C(=C/c1ccc[n+](CCO)c1)N2C,nt,-8%,-19%,nt,-4%,-46%
O=[N+]([O-])c1ccc2c(c1)C(N1CCOCC1)/C(=C/COc1ccc(F)cc1)O2 (configuration not stated),?,?,?,-14%,2%,10%[10 µM]
O=S(=O)(Nc1cccc(-c2cn3ccsc3n2)c1)c1ccc(F)cc1,?,-4%,-17%,-14%,0%,-13%
CC(=O)c1ccc(NC(=O)C2CCCN2S(=O)(=O)c2cccc3cccnc23)cc1 (configuration not stated),-1%,?,12%,-8%,0%,4%
O=C(CSc1nc2cc(Cl)ccc2c(=O)n1Cc1ccco1)Nc1ccc(S(=O)(=O)N2CCOCC2)cc1,7%,7.9µM*,-2%,-9%,3%,14%[0.074 µM]
CCCC(C)C(=O)OCC(=O)Nc1ccc(Br)cc1 (configuration not stated),nt,11µM*,11%,nt,2%,-42%
COc1ccc(OC)c(C2C(C(=O)O)c3ccccc3C(=O)N2C)c1 (configuration not stated),-2%,-8%,5%,nt,nt,5%
O=C(CSc1nnnn1-c1ccccc1)CC(=O)Nc1ccc(Cl)cc1,?,2.2µM*,-27%,-31%,0%,-26%[0.074 µM]
COc1ccccc1CNc1ncncc1-c1ccoc1,?,25µM*,nt,-23%,1%,4%
SMILES,Lamin A splicing,ALDH1A1 block,HTT aggregate,HPGD inh,KinaseGlo FLuc,HTT cytoprotect
CCN(CC)C(=O)CSc1nc2ncc(Cl)cc2[nH]1,13%,?,-13%,13µM*,-2%,-12%[0.074 µM]
COc1cccc(NC(=O)C(NCC(C)(C)CN(C)C)c2ccccc2)c1 (configuration not stated),6%,-6%,8%,10%,-1%,1%
O=C(Nc1nc(-c2ccncc2)cs1)C1c2ccccc2Oc2ccccc21,?,-6%,-27%,-4%,3%,16%[10 µM]
CSc1nnc2c3ccccc3n(Cc3ccccc3)c2n1,-1%,-5%,-7%,0%,-3%,31%
COc1ccc(/C=N/NC(=O)CSc2n[nH]c(=O)[nH]c2=O)cc1,-6%,-15%,-23%,20µM*,5%,2%[10 µM]
O=C(NCC1CCCO1)c1nn2cccnc2c1Cl (configuration not stated),-5%,-6%,6%,25µM*,-2%,-23%[0.074 µM]
Cc1ccc(/C=C/C(=O)c2ccc(O)cc2)cc1,nt,nt,9%[9.22 µM],nt,nt,4%[10 µM]
CCc1ccccc1NC(=O)CSC1=C(C#N)C(c2ccc3c(c2)OCO3)C2=C(CCCC2=O)N1 (configuration not stated),0%,25µM*,-6%,-20%,-4%,5%
COc1cc2cc(C(=O)N3CCN(Cc4ccc5c(c4)OCO5)CC3)c(=O)oc2cc1OC,nt,nt,-17%[9.22 µM],nt,nt,12%[10 µM]
C/C(N)=C(/C#N)C(=O)CSc1nnc(Nc2cccc(C)c2C)s1,-9%,?,-15%,28µM*,6%,-12%
Cc1occc1C(=O)Nc1cccnc1,-4%,?,22µM*,-20%,0%,0%[0.074 µM]
O=C(CSc1nnc2sc3ccccc3n12)c1ccco1,1%,16µM*,-3%,22µM*,-3%,-8%[10 µM]
CCOC(=O)Nc1sc(=S)n(C)c1C,-2%,19µM*,-18%,25µM*,-4%,12%[10 µM]
Cc1cc(/C=N/NC(=O)C(=O)NCc2ccccn2)c(C)n1-c1ccccc1,-1%,11µM*,3%,2%,-14%,-3%[10 µM]
O=C(NC(=S)NCCc1ccccc1)c1ccccc1,4%,16µM*,-9%,-22%,-5%,-50%
NC(=S)Nc1ncc(C(F)(F)F)cc1Cl,9%[46 µM],-9%,16%,nt,0%,2%[10 µM]
c1cnc2c(OCc3nc4ccccc4[nH]3)cccc2c1,21%,2%,3%,-15%,-9%,-6%[10 µM]
COc1ccc(CC(CC(=O)O)C(=O)Nc2ccc(OC)cc2)cc1 (configuration not stated),-7%,13%,4%,-2%,-6%,2%
O=C(Nc1ccccc1)O/N=C/c1ccccc1Cl,6%,?,21%,40µM*,-16%,3%[10 µM]

# Assay outcomes as filed in PubChem BioAssay.
